Bioassay records as filed in PubChem.
Calpain2 inh – inhibitors of pig calpain II, primary screen, biochemical, fluorogenic peptide substrate, 1536-well; purified calpain II, 30 min; inhibition, % at 16 µM; 220,000 compounds, 0.37% hits;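 active = inhibition above about 50%, limit read from the data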
PERK inh – block of dimerizer-induced PERK translation repression, primary screen, PERK inhibitor project, CHO PERK-DD cells, SEAP luminescence, HTS; Eukaryotic translation initiation factor 2-alpha kinase 3 (Homo sapiens), Q9NZJ5; CHO PERK-DD fusion, SEAP luminescence translation reporter; inhibition, % at 5.6 µM; 220,000 compounds, 0.17% hits; AID 1416, 2008;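 active = inhibition above the mean inhibition of all tested compounds plus 3 SD, set separately per screening campaign, cut at about 2.9% in these data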;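 also: PERK kinase domain activated by AP20187 dimerizer at 100 nM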
S1P4 ag – S1P4 receptor agonists, primary screen, cell-based. activation, % at 4.98 µM. AID 1509, 2009. S1P4-expressing cell line, agonist reporter assay. Sphingosine 1-phosphate receptor 4 (Homo sapiens), O95977. 220,000 compounds, 0.35% hits; in the data active = activation above about 11%
S1P3 antag – S1P3 receptor antagonists, primary screen, cell-based. Sphingosine 1-phosphate receptor 3 (Homo sapiens), Q99500. CHO S1P3 NFAT-BLA reporter, FRET fluorescence, antagonist mode. inhibition, % at 4.98 µM. 170,000 compounds, 0.27% hits. AID 485, 2006;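 active = inhibition above the plate cutoff, the mean inhibition of test wells on that plate plus 3 SD, cut at about 28% in these data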;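 also: cells challenged with S1P at its EC80 of 0.8 µM; blue over green emission ratio from cleaved BLA substrate after 4 h stimulation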
Target sequence (Q99500 whole entry, looked up): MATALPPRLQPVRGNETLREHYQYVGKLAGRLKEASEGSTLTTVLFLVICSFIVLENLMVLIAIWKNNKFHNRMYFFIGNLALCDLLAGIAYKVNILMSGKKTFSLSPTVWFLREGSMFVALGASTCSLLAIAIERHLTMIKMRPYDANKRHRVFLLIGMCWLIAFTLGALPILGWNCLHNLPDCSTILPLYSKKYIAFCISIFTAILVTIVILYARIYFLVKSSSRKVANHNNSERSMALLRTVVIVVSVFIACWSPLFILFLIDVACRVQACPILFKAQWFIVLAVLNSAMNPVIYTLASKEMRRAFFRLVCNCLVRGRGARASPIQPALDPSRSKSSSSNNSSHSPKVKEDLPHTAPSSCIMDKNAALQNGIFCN
S1P4 antagonist – S1P4 receptor antagonists, primary screen, cell-based | S1P4-expressing cells, antagonist mode, reporter read-out | inhibition, % at 4.98 µM | 220,000 compounds, 0.26% hits | AID 1510, 2009; in the data active = inhibition above about 29%
Of the large screens only hits and unclear results are named; the others gave an inactive call. Compounds with a hit are over-represented: about 1.3% of the library has one in this group of screens.

Cc1ccc(C)c(/C=N/Nc2nc3ccccc3c(=O)n2O)c1	none
Cn1c(N)c(C(=O)COC(=O)CSc2ccccc2)c(=O)n(C)c1=O	none
COC(=O)c1ccc2c(=O)n(CCCCCC(=O)O)c(=S)[nH]c2c1	none
CCCNc1nc2c(c(=O)n(C)c(=O)n2C)n1Cc1ccc(F)cc1	S1P3 antag 85
Cc1ccc(C)c(N(CC(=O)Nc2cc(Cl)ccc2Oc2ccccc2)S(C)(=O)=O)c1	none (no result: S1P3 antag)
CC(=O)C(C(C)=O)C1(O)C(=O)c2ccccc2C1=O	PERK inh 3.0
Cc1c(NC(=O)Nc2ccc(Cl)cc2)c(=O)n(-c2ccccc2)n1C	none
O=S(=O)(c1ccc(F)cc1)N(CCO)CC(O)Cn1c2ccccc2c2ccccc21 (stereo not drawn)	none (no result: S1P3 antag)
CC(C)c1nnc(NC(=O)C2CCCCC2)s1	S1P3 antag 94
COc1ccc(CN(CC2CCC(C(=O)O)CC2)C(=S)Nc2ccccc2C)cc1 (stereo not drawn)	none
CCn1c(CNc2ccccc2Cl)nnc1SCC(=O)NCc1ccccc1	S1P3 antag 70
C=CCn1c(C)csc1=Nc1ccccc1C	none
CCOC(=O)/C(C#N)=C/Nc1ccsc1C(C)=O	none
O=C(NN1C(=O)c2ccccc2NC1c1ccco1)c1ccc(Br)cc1 (stereo not drawn)	none
Cc1cc(C)c(C(=O)COC(=O)CCNS(=O)(=O)c2c(Cl)cccc2Cl)cc1C	Calpain2 inh 51
COc1ccc(OC)c(-n2c(=S)[nH]c3cc(C(=O)N4CCN(c5ccccc5)CC4)ccc3c2=O)c1	none
O=C(Oc1ccccc1C(=O)N1CCOCC1)c1ccccc1	none
Cc1nn(-c2ccccc2)c(Cl)c1/C=N/NC(=O)c1ccco1	none (no result: S1P3 antag)
CCOc1ccc(NC(=O)CN2C(=O)/C(=C3\SC(=S)N(C4CCS(=O)(=O)C4)C3=O)c3ccccc32)cc1 (stereo not drawn)	Calpain2 inh 63
O=C(COC(=O)CCC(=O)c1ccc(F)cc1)Nc1cccc(S(=O)(=O)N2CCOCC2)c1	none
CCn1c(CNc2ccc(C)cc2)nnc1SCC(=O)NCc1ccccc1	none
Cc1ccnc(NS(=O)(=O)c2ccc(NC(=O)c3ccc([N+](=O)[O-])s3)cc2)n1	none
Cn1c(NCc2ccco2)nc2c1c(=O)n(Cc1ccc(Cl)c(Cl)c1)c(=O)n2C	Calpain2 inh 86 (no result: S1P3 antag)
O=C(COC(=O)CC1CC2CCC1C2)Nc1ccc(F)cc1 (stereo not drawn)	none
CCCSc1nnc(NC(=O)Nc2ccccc2OC)s1	none
CCN(CC(O)Cn1c2ccccc2c2ccccc21)S(=O)(=O)c1ccc(F)cc1 (stereo not drawn)	Calpain2 inh 69 (no result: S1P3 antag)
Cn1c(=O)cc(C(=O)N/N=C/c2ccc(Cl)cc2)[nH]c1=O	PERK inh 2.9
COC(=O)c1c(NC(NC(C)=O)C(Cl)(Cl)Cl)sc2c1CCCC2 (stereo not drawn)	Calpain2 inh 55
c1ccc(-c2cn3nc(-c4ccccc4)c(-c4ccccc4)nc3n2)cc1	none (no result: S1P3 antag)
Cc1nn(-c2ccc(F)cc2)c2sc(C(=O)N3CCCCCC3)cc12	Calpain2 inh 50
COc1ccc(NCC(=O)Nc2ccc(Br)cc2F)c(OC)c1	none
CCOC(=O)C1CCN(CCC(=O)Nc2ccc(C)cc2)CC1	none
CCCCn1c(Nc2ccccc2)nc2ccccc21	none (no result: S1P3 antag)
CCOCCCNC(=O)C1CCC(CNS(=O)(=O)c2ccc(Cl)cc2)CC1 (stereo not drawn)	Calpain2 inh 54 (no result: S1P3 antag)
O=C(Oc1ccc2c(-c3ccccc3)cc(=O)oc2c1)C1CCCCC1	Calpain2 inh 56 (no result: S1P3 antag)
Cc1ccc(NCc2nnc(SCC(=O)N(Cc3ccccc3)C(C)(C)C)o2)c(C)c1	Calpain2 inh 60
Cc1csc2ncnc(N3CCN(C(=O)Nc4ccc(OC(F)(F)F)cc4)CC3)c12	Calpain2 inh 57
O=C1c2cccc3c(N4CCCCC4)ccc(c23)C(=O)N1c1ccc(O)cc1	none
CCOC(=O)/C(=C\c1cccnc1)C(=O)c1cc(C(C)=O)c(Nc2ccccc2)s1	S1P4 antagonist 63 (no result: S1P3 antag)
Cc1cc(C(=O)Nc2ccc(N3CCCC3)c(Cl)c2)ccc1[N+](=O)[O-]	Calpain2 inh 50
Cc1cc(NC(=S)N(Cc2ccc(Br)cc2)Cc2ccc(C(=O)O)cc2)ccc1Cl	none
CCCn1c(Nc2nc3ccccc3n2C)nc2ccccc21	S1P3 antag 58
O=C(CCCn1c(=S)[nH]c2ccccc2c1=O)NC1CCCC1	S1P3 antag 60
CC(C(=O)Nc1cccnc1)c1ccc([N+](=O)[O-])cc1 (stereo not drawn)	none
CCCc1nc2ccc([N+](=O)[O-])cc2[nH]1	none
CCCc1cc(=O)[nH]c(SCCOc2ccc(Cl)cc2)n1	PERK inh 2.9
O=C(NC1(O)C(=O)c2ccccc2C1=O)c1ccccc1	none
O=C(c1ccc(N2CCCC2=O)cc1)N1CCCCCC1	Calpain2 inh 84
Cc1c(Cl)cccc1N(Cc1ccc(C(=O)O)cc1)S(=O)(=O)c1ccccc1	none
O=C1OC(c2ccccc2)C2(CCCC2)C(=O)C12CCCC2 (stereo not drawn)	none (no result: S1P3 antag)
S=c1[nH]nc(CSCc2ccccc2Cl)n1C1CCCCC1	Calpain2 inh 65
COc1ccccc1C(=O)N(CCC1CCCN1C)c1nc2ccccc2s1 (stereo not drawn)	none
CC(=O)Oc1c(/C=C(\C#N)C(N)=O)[nH]c2ccccc12	PERK inh 2.9
O=C(CC1CC2CCC1C2)OCC(=O)c1c[nH]c2ccccc12 (stereo not drawn)	Calpain2 inh 79 (no result: S1P3 antag)
O=C(NN1C(=O)c2ccccc2NC1c1ccco1)c1ccc([N+](=O)[O-])cc1 (stereo not drawn)	Calpain2 inh 62
O=C(c1cnc2sccn2c1=O)N(Cc1ccccc1)c1ccccn1	Calpain2 inh 85
O=C(Nc1nnc(-c2ccccc2SCc2ccccc2F)s1)Nc1ccccc1F	Calpain2 inh 51 (no result: S1P3 antag)
Cc1cccc(C)c1N(CC(=O)Nc1cc(Cl)ccc1Oc1ccccc1)S(C)(=O)=O	Calpain2 inh 52 (no result: S1P3 antag)
ClCc1nnc(-c2cc3c(s2)CCCC3)o1	none
CCCN(CCC)C(=S)NC(=O)c1ccc(-c2ccccc2)cc1	Calpain2 inh 50 (no result: S1P3 antag)
COc1ccc(S(=O)(=O)N2CCCCC2)cc1NC(=O)CN(C)C1CCCCC1	Calpain2 inh 53
Nc1ccn([C@@H]2O[C@H](CO)[C@@H](O)[C@@H]2O)c(=O)n1	S1P4 ag 12
Cn1nc(C(=O)Nc2ccc(S(=O)(=O)N3CCCCC3)cc2)c2ccccc2c1=O	Calpain2 inh 51
CCOCc1c(C(=O)OCC(=O)/C(C#N)=C(\C)N)oc2ccccc12	none
Cc1cc(C)cc(NC(=O)C(=O)NCCc2c[nH]c3ccccc23)c1	Calpain2 inh 65
